# Bioassay records from PubChem.
# EphB4 ephrin blk = blocks human EphB4 binding to ephrin-B2; inhibition, % at 7 µM; AID 720; P54760; hit rate 0.15% among 97,000; EphB4 LBD / TNYL-RAW-Alexa532 peptide, fluorescence polarization;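 active means inhibition above the screen-wide mean inhibition plus 3 SD, cut at about 15% in these data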;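 further: 0% = DMSO wells and 100% = excess unlabeled TNYL-RAW peptide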
# ERa SRC1 pot = ER-alpha (human) coactivator binding potentiation; P03372; TR-FRET ERalpha-LBD/SRC-Cy5 coactivator binding, 2 h; 100 = basal binding, no effect; coactivator binding (% of control), % at 25.6 µM; hit rate 1.3% among 86,000; in the data active means activity above about 200%;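 further: binding measured in presence of low estradiol as agonist stimulus; 0% = peptide alone without receptor and 100% = receptor with peptide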
# Target sequence (P03372 whole entry, looked up, the tested form may be a part): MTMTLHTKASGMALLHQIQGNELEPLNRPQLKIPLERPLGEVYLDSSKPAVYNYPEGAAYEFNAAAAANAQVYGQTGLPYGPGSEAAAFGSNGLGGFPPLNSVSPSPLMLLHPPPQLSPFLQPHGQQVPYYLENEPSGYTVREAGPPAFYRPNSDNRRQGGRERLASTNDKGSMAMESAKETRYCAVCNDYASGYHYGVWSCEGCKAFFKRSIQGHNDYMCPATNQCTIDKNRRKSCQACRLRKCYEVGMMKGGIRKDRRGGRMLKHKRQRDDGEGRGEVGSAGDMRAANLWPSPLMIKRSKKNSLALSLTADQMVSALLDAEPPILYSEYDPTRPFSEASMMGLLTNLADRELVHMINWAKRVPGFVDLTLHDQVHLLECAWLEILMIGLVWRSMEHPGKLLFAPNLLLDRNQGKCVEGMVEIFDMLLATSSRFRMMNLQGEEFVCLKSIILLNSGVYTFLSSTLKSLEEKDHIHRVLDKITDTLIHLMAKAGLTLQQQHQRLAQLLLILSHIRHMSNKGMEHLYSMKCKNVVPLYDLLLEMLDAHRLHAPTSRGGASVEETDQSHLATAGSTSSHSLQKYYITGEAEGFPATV
# ERa coact inh = blocks coactivator binding to human estrogen receptor alpha. P03372. TR-FRET ER-alpha LBD / SRC-1 peptide, estradiol-bound. inhibition, % at 25.6 µM. hit rate 1.7% among 86,000; in the data active means inhibition above about 50%;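 further: 0% = receptor plus peptide control and 100% = peptide only without receptor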
# ERb SRC1 inh = ER-beta (human) coactivator binding inhibition; Q92731; TR-FRET ER-beta LBD / SRC1-Cy5 peptide binding; receptor agonist-loaded with 1 µM estradiol; inhibition, % at 25.6 µM; hit rate 1.3% among 86,000;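 active means compounds whose percent inhibition of the receptor-coactivator binding signal exceeds about 50% in the single-dose screen, limit read from the data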;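 further: 0% = receptor plus peptide wells without compound and 100% = peptide-only wells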
# Active calls of the source: *; . = not tested or not shown; [ ] = remark or other dose. Compounds with a hit are over-represented: about 2.8% of the library has one in this group of screens.
SMILES,EphB4 ephrin blk,ERa SRC1 pot,ERa coact inh,ERb SRC1 inh
COc1ccc(NC(=O)C2CCN(Cc3cnn(-c4ccccc4)c3-n3cccc3)CC2)cc1OC,6.5,107.6,-6.4,7.0
CC1=C(C#N)C(Nc2ccc(C)cn2)(C(F)(F)F)C(=O)N1 (stereo not given),-2.3,227.6*[fluorescence artefact?],5.0,12.5
COC(=O)Cn1c2ccc(OC)cc2c2nc3ccccc3nc21,-3.0,173.5,5.0,-4.0
O=C(Nc1ccc(-c2nc3ncccc3o2)cc1)c1ccc(Br)o1,-0.3,268.9*[fluorescence artefact?],40.7,-9.8
O=C(COC(=O)c1cncc(Br)c1)NCc1ccco1,-1.6,109.6,60.1*[fluorescence artefact?],50.1*[fluorescence artefact?]
Cc1ccc(-n2nc3ccc(NC(=O)c4ccco4)cc3n2)cc1,-4.0,195.6,71.1*[fluorescence artefact?],46.5
O=C(NC1CCCC1)c1ccc(CNc2c(N3CCOCC3)c(=O)c2=O)cc1,1.0,.,.,.
O=C(c1ccc(Cl)cc1)c1oc2ccccc2c1CS(=O)(=O)c1ccccc1,-7.4,.,.,.
COCCn1c(C)c(C(=O)O)sc1=S,7.2,111.7,-11.3,-16.0
CCCOc1ccc(-c2cnc(N)s2)cc1,-9.3,.,.,.
O=C(CCN1C(=O)c2ccccc2C1=O)Nc1ccc(F)cc1,-0.4,118.5,85.2*[fluorescence artefact?],-2.4
Cc1ccc2cc(C3C(C#N)=C(N)Oc4c3ccc3cccnc43)c(=O)[nH]c2c1 (stereo not given),3.2,66.5,25.6,34.8
CC1(c2ccc(Cl)cc2)NC(=O)N(CC(=O)NC(=O)NCc2ccco2)C1=O (stereo not given),5.0,80.5,-2.2,28.1
COc1ccc2c(c1)c(=O)oc1cc3occ(C(C)(C)C)c3cc12,-2.7,105.1,39.7,29.9
COc1ccc2nc(SCC(=O)N3CCN(c4ccc(F)cc4)CC3)c(C#N)cc2c1,7.6,481.4*[fluorescence artefact?],13.8,19.4
Cc1cc(NC(=O)c2cn(C3CCCCC3)c(=O)c3c2c2ccccc2n3C)no1,-4.1,200.2*[fluorescence artefact?],4.5,20.8
COc1ccccc1CC(=O)N1CCN(c2cccc(C(F)(F)F)c2)CC1,-14.4,97.5,4.6,-8.9
CCC1CCCCN1C(=O)CSc1nnc(-c2cccs2)o1 (stereo not given),5.5,80.8,14.9,5.6
COc1ccc2nc(NC(=O)c3cc(C)oc3C)sc2c1,6.8,207.7*,12.2,4.1
CCCCc1c(CCC)c(=N)c2ccccc2n1C,0.1,95.3,-2.1,-13.2
Cc1ccc(C(=O)Nc2cc(C)c(OCC(=O)N3CCOCC3)c(C)c2)cc1,5.9,96.2,-1.5,4.3
Cc1[nH]n(-c2ccccc2)c(=O)c1C(c1ccc(O)c([N+](=O)[O-])c1)c1c(C)[nH]n(-c2ccccc2)c1=O,4.0,.,.,.
CC(C)N1CCc2c(sc(N)c2C#N)C1,.,73.0,28.5,36.7
CC1CCC2(CC1)N=C(N)Nc1nc3ccccc3n12 (stereo not given),-5.7,38.3,63.1*[fluorescence artefact?],4.3
Nc1ccc2nc3n(c(=O)c2c1)CCC3,.,214.7*,11.4,18.4
SMILES,EphB4 ephrin blk,ERa SRC1 pot,ERa coact inh,ERb SRC1 inh
Cc1ccccc1-n1nc2c(c1NC(=O)c1ccc(Br)o1)CSC2,-4.5,207.2*[fluorescence artefact?],19.8,41.7
COc1cccc(C(=O)N/N=C/c2cn[nH]c2-c2ccc(OC)cc2OC)c1,8.6,.,.,.
CCOC(=O)c1c(-c2ccccc2)oc2cc(CN(C)C)c(O)c(CN(C)C)c12,5.8,104.0,-2.6,-5.7
NC1=NC(c2ccc(F)cc2)n2c(nc3ccccc32)N1 (stereo not given),1.0,93.8,24.1,11.2
COc1ccc(/C=C(/C#N)c2cccnc2)cc1OC,.,108.0,4.1,12.5
Cc1sc2ncnc(SCC(=O)NCC(C)C)c2c1C,-3.5,.,.,.
COc1ccc2oc(=O)c(-c3nnc(NCc4ccco4)s3)cc2c1,11.3,180.9,44.8,57.3*[fluorescence artefact?]
CC(C)c1ccc(N(CC(=O)NCCSC(C)(C)C)S(C)(=O)=O)cc1,4.5,100.7,-3.5,7.3
Cc1ccccc1NC(=O)c1ccc(F)c(S(=O)(=O)N2CCN(c3ccccn3)CC2)c1,-0.5,108.2,-11.8,2.6
C=C(C)c1cccc(C(C)(C)NC(=O)N2CCN(C/C=C/c3ccccc3)CC2)c1,9.4,99.4,-4.5,4.7
COc1cccc2cc(C(=O)N3CCC(C)CC3)c(=O)oc12,5.5,102.3,-4.9,-1.0
Cc1cc2cc(CNS(=O)(=O)c3ccc4ccccc4c3)ccc2n1C,3.0,651.1*[fluorescence artefact?],26.9,-2.3
Cc1oc(-c2ccc(Cl)cc2)cc1-c1nn2c(-c3ccoc3C)nnc2s1,-0.6,58.6,78.9*,63.7*[fluorescence artefact?]
O=C(Cc1cccs1)Nc1ccon1,2.3,90.1,22.9,24.5
COc1ccc2oc(C(=O)OCC(=O)c3ccc4c(c3)OCCO4)c(C)c2c1,5.0,228.6*,7.0,-0.1
CCCNS(=O)(=O)c1cccc(C(=O)NC2CCCc3ccccc32)c1 (stereo not given),-0.7,.,.,.
COc1ccc(-c2cc3ccccc3oc2=O)cc1NC(=O)c1ccc(Br)o1,-1.9,231.3*,66.0*[fluorescence artefact?],6.0
Cc1nn(Cc2ccc(Cl)c(Cl)c2)c(C)c1NC(=O)c1cc(-c2ccc3c(c2)OCO3)on1,2.2,94.5,35.8,-20.4
CN(C)CC(=O)N1c2ccccc2CCc2ccc(NC(=O)c3ccc(N)cc3)cc21,-5.7,36.1,78.7*,69.3*[fluorescence artefact?]
Cc1cc(C)nc(-n2nc(C)cc2NC(=O)CNCc2ccccc2)n1,-2.8,90.8,-9.0,90.5*[fluorescence artefact?]
COc1cccc2cc(C(=O)Nc3cccnc3N3CCOCC3)c(=O)oc12,-0.7,289.3*,-18.1,0.9
CN(C)/C=C(\C=N\OCc1ccc(Cl)cc1Cl)C(=O)Nc1ccc(Cl)c(Cl)c1,4.5,.,.,.
NC(=O)SC/C(=N\S(=O)(=O)c1ccccc1)Nc1ccccc1,-2.2,96.6,-0.5,97.5*[fluorescence artefact?]
O=C1CC(C(=O)Nc2ccc(C(=O)N3CCOCC3)cc2)C2(CCCCC2)O1 (stereo not given),-7.4,116.4,56.2*[fluorescence artefact?],-1.3
COc1ccc2c(c1)c(=O)oc1cc3oc(C)c(C)c3cc12,-10.8,72.2,67.0*,56.6*
CN(C)CCOc1ncnc2c1oc1ccccc12,1.1,100.5,11.0,-12.8
Cc1onc(-c2ccccc2Cl)c1C(=O)NCc1cccnc1,.,102.3,52.2*,1.9
CCOC(=O)c1cc(C#N)c(SCC(=O)c2cc(C#N)c(SC)nc2C)nc1C,.,287.8*,34.7,31.8
O=C(C1CCC(=O)N1C1CCCCC1)N1CCN(c2ccc(F)cc2)CC1 (stereo not given),2.0,112.9,-4.9,-3.1
